ChEMBL document CHEMBL3988442, “University of Dundee, Small-Polar-MMV Screening Library” (2021)
Screen size: about 69,000 compounds; about 950 (1.4%) showed an effect of 50% or more. Only a selection was taken, and strong results are over-represented in it overall.

The molecules below were run on Mycobacterium tuberculosis (assay: Cornell M. t heat shock assay; also: in the data most compounds retested in dose-response had high values).
Assay type: functional, organism-based
Parameters: dose or concentration left out as unconfirmed

Structure (SMILES) | Percent Effect
COCCN1CCC2(CC1)CN(C(=O)c1ccco1)CCO2.O=C(O)C(F)(F)F | -23.42%
CN(C)Cc1ccccc1NC(=O)c1ccc(C#N)cc1 | -24.53%
O=C(O)C(F)(F)F.c1nc2c(c(C3CC3)n1)CCN(CC1CCOC1)CC2 (stereo not given) | 4.72%
COCCN1CCCC1c1nccnc1Nc1nccs1 (stereo not given) | -9.826%
Cc1cnn(CC2CCCN2CC(=O)Nc2cc(C(C)C)no2)c1 (stereo not given) | 98.13%
CS(=O)(=O)N1CCN(C(=O)CCC2CCCO2)CC1 (stereo not given) | 9.25%
Cc1cc(NCCN)nc(-c2ccccc2O)n1 | 74.35%
CCCN(Cc1ccccn1)Cc1ccccc1OC | 31.04%
COc1ccc(CN2CCN(c3ncc(Cl)cn3)CC2)cc1 | -15.93%
O=C1CCNc2ccccc2CN1Cc1ccco1 | 41.47%
CN(C)CCn1c2c(ccc1=O)CCN(Cc1cnn(C)c1)CC2.O=C(O)C(F)(F)F.O=C(O)C(F)(F)F | 10.2%
CCOCc1cnc2n1CCN(C(=O)c1cn(C)c3ccccc13)C2C (stereo not given) | 8.997%
CC(C)Cn1ccnc1CNC(=O)NC(C)(C)c1nccs1 | -19.09%
COCC(=O)NCc1cc(=O)n2c(n1)CN(CC1CCOC1)CCC2.O=C(O)C(F)(F)F (stereo not given) | -14.54%
c1cnc(-c2nc(CN3CCn4c(nnc4C4CC4)C3)cs2)nc1 | 18.84%
Oc1nc(N2CCOCC2)nc2c1CCN(Cc1cccc(F)c1)CC2 | -9.224%
CC(=O)c1c(C)nn(CC(=O)Nc2ccc(F)cc2)c1C | 21.2%
CCCC(=O)N1CCCC(c2cc3cccnc3c(O)n2)C1 (stereo not given) | -27.54%
c1ccc(O[C@H]2COCCN(Cc3c[nH]c4ccccc34)C2)cc1 | 78.8%
Cc1ccc(CN2CC[C@H]3OCC[C@@H](C(=O)N4CCCCO4)[C@@H]3C2)o1.O=C(O)C(F)(F)F | -16.6%
O=c1[nH]c(CCN2CCCC2Cn2cccn2)nc2ccccc12 (stereo not given) | 50.72%
Cc1nc(CNCc2cccc(OC34CCCN(CC3)C4)c2)n[nH]1 (stereo not given) | -9.099%
CCc1cc(NCCCNS(C)(=O)=O)nc(-c2ccncc2)n1 | -1.348%
Cc1cccc(C)c1CCNC(=O)N1CCCC2(C1)OCCO2 | 5.49%

Structure (SMILES) | Percent Effect
Cc1cc(C[C@@H]2COC[C@H]2NCc2ccc(Cl)c(Cl)c2)on1.O=C(O)CC(O)(CC(=O)O)C(=O)O | -20.39%
c1ccc(C2CCCN(c3cncc(-n4cccn4)n3)CC2)cc1 (stereo not given) | 6.437%
COCCN(C)c1ccc(NCc2cccnc2)nc1 | 21.66%
CN1CCOCC2(CCCN(C(=O)c3ccc(-n4cccc4)cc3)C2)C1.O=C(O)C(F)(F)F (stereo not given) | -38%
COc1ccc(F)c(CN(CCCn2ccnc2)Cc2ccc(C)s2)c1.O=C(O)CC(O)(CC(=O)O)C(=O)O | 102.4%
Cn1cc(CN2C[C@@H]3COC[C@@H](C(=O)N4CCCCO4)[C@@H]3C2)cn1.O=C(O)C(F)(F)F.O=C(O)C(F)(F)F | 6.742%
COc1ccc(-c2cc3nn(CC(=O)NC(C)C)c(=O)n3c(C)n2)cc1 | 21.42%
Cc1nc(CN2CCC3(C2)CN(Cc2ccco2)C3)cs1 | 18.48%
O=C(O)C(F)(F)F.O=C(c1cccc(O)c1)N1CCC2(CCN2c2ncccn2)C1 (stereo not given) | 1.113%
COc1c(C2CCCN2CC(=O)Nc2cc(C)no2)c(C)nn1C (stereo not given) | 8.972%
O=C(c1ccon1)N1CCc2ncnc(NCc3ccccn3)c2CC1 | 76.86%
Cc1ncc(CN2CCCN(Cc3noc(C4CC4)n3)CC2)s1 | 6.148%
Cc1cc(CN2C[C@H](OCC3CCOCC3)[C@H]3COC[C@H]32)oc1C.O=C(O)C(F)(F)F | 5.146%
CN1CCN(c2ccc3ccc(C(=O)N4CCCCO4)cn23)CC1.O=C(O)C(F)(F)F | 28.6%
CC(C)C(=O)N1CC[C@H]2N(C)CC[C@@]2(C(=O)N2CCCC2)CC1.O=C(O)C(F)(F)F | 7.304%
O=C(NCC1CC1)[C@@H]1C[C@@H]2CCN(Cc3ccoc3)C[C@@H]2O1 | -11.78%
O=C(NCC(=O)N1CC2(CCCC2)c2c(F)cccc21)C1CC1 | 55.94%
CCN(CC)c1nc(Nc2cccc(C(=O)O)c2)nc2ccccc12 | -2.465%
OC1(c2ccccc2F)CCN(Cc2ccccc2N2CCCC2)CC1 | -5.486%
CCn1c(CN(C)Cc2cnc(C)s2)nc2c(F)cccc21 | -32.12%
N#Cc1cccc(CN2CC[C@@H]3[C@@H]2CC(=O)N3CCN2CCCC2)c1.O=C(O)C(F)(F)F.O=C(O)C(F)(F)F | -3.152%
COC[C@]1(O)CCN(Cc2c[nH]c(CC3CCCC3)n2)CC1(C)C | -12.53%
CN(C)C(=O)CNC(=O)c1ccc2ccc(N(C)CC3CC3)n2c1 | 51.54%
CO[C@@H]1CCN(Cc2c(C)noc2C)[C@@H]2CN(Cc3cccnc3)C[C@@H]21.O=C(O)C(F)(F)F.O=C(O)C(F)(F)F.O=C(O)C(F)(F)F | 14.07%

Structure (SMILES) | Percent Effect
O=C(Nc1cccnc1)[C@H]1CO[C@H]2CCNC[C@H]2C1.O=C(O)C(F)(F)F.O=C(O)C(F)(F)F | -15.71%
COc1ccc(CNC(Cc2ccsc2)c2ncccc2C)cc1OC (stereo not given) | 96.19%
CNC(=O)COC1COC2(CCN(Cc3cccnc3)CC2)C1.O=C(O)C(F)(F)F (stereo not given) | 22.59%
Cc1nc(CN2CCCC(N(C)c3ccc(C#N)cn3)C2)no1 (stereo not given) | -30.96%
CN(C)CCNC(=O)c1cc(-c2cnc(N3CCCC3)nc2)cn1C.O=C(O)C(F)(F)F | -14.58%
Cc1ccc(CN2Cc3ccccc3O[C@]3(CC[C@H](CO)CC3)C2)o1.Cl | -44.64%
CNC(=O)CN1CCC2(CCCN(CC3CCOC3)C2)CC1.O=C(O)C(F)(F)F.O=C(O)C(F)(F)F (stereo not given) | 3.829%
Cc1cc(Cl)ccc1-n1ncc(C(=O)N(C)CCc2ccccn2)c1N | 67.07%
O=C(CCN1CCN(c2ccc3nncn3n2)CC1)N1CCCCC1 | -7.972%
C=C(C)COc1cccc(CNCc2nc3ccccc3c(=O)[nH]2)c1 | 22.25%
Cl.FC(F)(F)c1ccc(-c2cnc(C3CCCN3)cn2)cc1 (stereo not given) | -8.787%
COCCC(=O)N1CCCC2(CCCN2Cc2ccccc2F)C1.O=C(O)C(F)(F)F (stereo not given) | -33.92%
CCCc1cc(=O)[nH]c(-n2nc(-c3cccs3)cc2N)n1 | 106.1%
CNC(=O)c1cc2c(nc1NCC1CC1)CCN(CC1CC1)CC2.O=C(O)C(F)(F)F.O=C(O)C(F)(F)F | -24.38%
Cc1ccc(CN2Cc3nnn(C)c3C(COCc3ccccc3)C2)o1.O=C(O)C(F)(F)F (stereo not given) | -18.88%
CN(C)c1nc(N)nc(CN2CCCC2c2cccs2)n1 (stereo not given) | 97.97%
CCc1nc(N)nc(N2CCCC3(CN(C)C(=O)O3)C2)c1C (stereo not given) | -1.052%
CCc1c(C)[nH]c(C2(N)CCCCC2)nc1=O.Cl | -31.03%
Cn1cnc2ccc(NC(=O)CCCn3cccn3)cc2c1=O | 5.614%
Cc1nc(C(C)(C)NC(=O)Nc2ccc(C#N)cc2)no1 | -15.18%
Cc1cc(N(C)C)nc(C2CCNC2)n1.Cl.Cl (stereo not given) | -43.84%
Cn1ccnc1-c1nc(N2CCCCC2)ncc1-c1ccccc1F | -0.09407%
CC(C)c1nc(CN2CCC(CO)CC2)cs1 | 17.89%
CCN(CC)CCn1c(=O)oc2ccccc21.Cl | 76.75%

Structure (SMILES) | Percent Effect
NCC(c1ccccc1)N1CCc2sccc2C1 (stereo not given) | 4.411%
CS(=O)(=O)N1CCC2(CC1)CC(NCc1ccco1)c1ccccc12.O=C(O)C(F)(F)F (stereo not given) | 55%
Cc1nc(C)n(CC2CCCN2Cc2cn3c(C)cccc3n2)n1 (stereo not given) | -6.121%
Cc1ccccc1C(C)N(C)Cc1nc2c(cnn2C)c(=O)[nH]1 (stereo not given) | -10.61%
Cc1ccc(N2CC[C@@H]3[C@@H]2CCN3C(=O)Cc2cccs2)nn1.O=C(O)C(F)(F)F | 1.861%
COCCN1C(=O)C[C@H]2[C@H]1CCN2Cc1ccccc1.O=C(O)C(F)(F)F | 3.349%
O=C(NC1CCCC1)c1nc2c(o1)CN(CCO)C2 | 51.46%
O=C(O)C(F)(F)F.O=C([C@@H]1C[C@@H]2CCN(Cc3ccc4c(c3)OCO4)C[C@@H]2O1)N1CCCC1 | -15.24%
Cc1cnn(CCNCc2csc(-c3ccco3)n2)c1 | 52.61%
CC(C)c1nc(-c2ccnc(N3CCNCC3)n2)no1.Cl.Cl | -7.834%
CC(C)c1noc(CS(=O)(=O)CC(=O)NCC(F)(F)F)n1 | 45.89%
Cn1nc(COc2cccnc2)c2c1CCN(c1cnccn1)C2.O=CO.O=CO | 1.293%
Cc1cc(NCc2cccc(C#N)c2)ccc1Br | -0.9935%
CCc1[nH]c2c(CNc3nccc(N)n3)cc(C)cc2c1C | 83.04%
O=C(C1CCCCC1)N1C[C@@H]2CCN(c3cnccn3)C[C@@H]2C1.O=C(O)C(F)(F)F | 23.71%
O=C(CN1CCCC(c2ccn[nH]2)C1)Nc1nc2c(s1)CCC2 (stereo not given) | 104%
Cc1nc(CN2C[C@@H]3CN(C(=O)c4cccn4C)C[C@@H]3C2=O)cs1.O=C(O)C(F)(F)F | -10.46%
CC(Cn1ccnc1)NCc1cc(Br)c2c(c1)OCO2.Cl (stereo not given) | -15.88%
O=C(O)C(F)(F)F.O=C1CC(c2cccnc2)C2(CCN(S(=O)(=O)C3CC3)CC2)N1 (stereo not given) | -6.88%
Cc1noc(C)c1CN1C(=O)[C@H]2CC[C@@H]1CN(Cc1cccnc1N)C2 | 4.913%
CN(Cc1nc2ccccc2c(=O)[nH]1)C1CC(=O)N(C2CC2)C1=O (stereo not given) | 51.11%
O=C(O)C(F)(F)F.O=C(O)C(F)(F)F.O=C1Nc2ccccc2C12CCN(Cc1ccccn1)CC2 | -17.02%
Cc1nc(N2CCOCC2)nc2c1CCN(Cc1nccn1C)CC2.O=C(O)C(F)(F)F | -4.986%
